Where a name gives a salt, the structure may show the parent alone. Values without a mark were called inactive.
System: NCI-H1688
Test: inhibition of cell viability relative to untreated control (fraction); higher = stronger growth inhibition, active = 0.5 or more
Conditions: 30 µM; 24 h
Experimental: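 Natural product library (TargetMol, 640 compounds) screened on NCI-H1688 SCLC cells at 30 µM for 24 h; viability by CCK-8 absorbance at 450 nm, normalised to untreated control and expressed as inhibition rate (fraction). Compounds with >50% reduction in viability were selected as hits.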

| SMILES | inhibition of cell viability |
| --- | --- |
| O=C1CCC[C@@H]2[C@H]3CCCN4CCC[C@@H](CN12)[C@@H]34 [(+)-Matrine] | 0.176 |
| COc1cc(OC)c(OC)cc1C=O [Asarylaldehyde] | -0.42 |
| COc1ccc(Cc2nccc3cc(OC)c(OC)cc23)cc1OC [Papaverine hydrochloride] | 0.205 |
| CC(=O)OC12COC1CC(O)C1(C)C(=O)C(O)C3=C(C)C(O)CC(O)(C(OC(=O)c4ccccc4)C21)C3(C)C (stereo not given) [10-Deacetylbaccatin III] | 0.454 |
| CCC1=CC2CN3CCc4c([nH]c5ccccc45)C(C(=O)OC)(C2)C13 (stereo not given) [Catharanthine sulfate] | 0.191 |
| O=c1cccc2n1C[C@@H]1CNC[C@H]2C1 [Cytisine] | -0.243 |
| C[C@]12CC[C@H]3[C@@H](CCC4=CC(=O)CC[C@@]43C)[C@@H]1CC[C@@H]2O [Testosterone] | 0.182 |
| COc1cc2c(cc1OC)C13CCN4CC5=CCOC6CC(=O)N2C1C6C5CC43 (stereo not given) [Brucin] | -0.145 |
| NCCc1c[nH]c2ccc(O)cc12 [Serotonin hydrochloride] | 0.104 |
| S=C=NCc1ccccc1 [Benzyl isothiocyanate] | 0.59 (active) |
| CC1=CC(=O)c2c(O)cccc2C1=O [Plumbagin] | 1 (active) |
| COc1ccc(CC2NCCc3cc(OC)c(OC)cc32)cc1OC (stereo not given) [Tetrahydropapaverine hydrochloride] | 0.125 |
| C[C@]12CCC(=O)C=C1CC[C@@H]1[C@@H]2CC[C@@]2(C)[C@H]1CC[C@]2(C)O [17-Methyltestosterone] | 0.403 |
| CNCC(O)c1ccc(O)cc1 (stereo not given) [Synephrine] | 0.204 |
| CCC(=O)O[C@H]1CC[C@H]2[C@@H]3CC[C@H]4CC(=O)[C@H](C)C[C@]4(C)[C@H]3CC[C@]12C [Drostanolone Propionate] | 0.313 |
| C[C@@H]1CC[C@@]2(OC1)O[C@H]1[C@@H](O)[C@H]3[C@@H]4CC[C@H]5C[C@@H](O[C@@H]6O[C@H](CO)[C@H](O[C@@H]7O[C@H](CO)[C@@H](O)[C@H](O[C@@H]8OC[C@@H](O)[C@H](O)[C@H]8O)[C@H]7O[C@@H]7O[C@H](CO)[C@H](O)[C@H](O[C@@H]8O[C@H](CO)[C@@H](O)[C@H](O)[C@H]8O)[C@H]7O)[C@H](O)[C@H]6O)[C@H](O)C[C@]5(C)[C@H]4CC[C@]3(C)[C@H]1[C@@H]2C [Digitonin] | 1.01 (active) |
| Cc1c2ccncc2c(C)c2c1[nH]c1ccccc12 [Ellipticine] | 0.996 (active) |
| CC(=O)O[C@H]1C[C@H](O[C@H]2[C@@H](O)C[C@H](O[C@H]3[C@@H](O)C[C@H](O[C@H]4CC[C@@]5(C)[C@H](CC[C@@H]6[C@@H]5C[C@@H](O)[C@]5(C)[C@@H](C7=CC(=O)OC7)CC[C@]65O)C4)O[C@@H]3C)O[C@@H]2C)O[C@H](C)[C@H]1O[C@@H]1O[C@H](CO)[C@@H](O)[C@H](O)[C@H]1O [Lanatoside C] | 0.994 (active) |
| CN1[C@@H]2CC[C@H]1C[C@@H](OC(=O)C(CO)c1ccccc1)C2 (stereo not given in full) [Atropine] | -0.146 |
| COc1cc2c(c(OC)c1OC)-c1ccc(OC)c(=O)cc1[C@@H](NC(C)=O)CC2 [Colchicine] | 0.84 (active) |

| SMILES | inhibition of cell viability |
| --- | --- |
| C/C=C(\C)C(=O)N[C@@H](c1ccccc1)[C@@H](O)C(=O)O[C@H]1C[C@@]2(O)[C@@H](OC(=O)c3ccccc3)[C@@H]3[C@]4(OC(C)=O)CO[C@@H]4C[C@H](O)[C@@]3(C)C(=O)[C@H](OC(C)=O)C(=C1C)C2(C)C [Cephalomannine] | 0.721 (active) |
| CN(CC(=O)O)C(=N)NP(=O)(O)O [Creatine phosphate disodium salt] | 0.256 |
| CC[C@H](C)[C@H]1O[C@]2(C=C[C@@H]1C)C[C@@H]1C[C@@H](C/C=C(\C)[C@@H](O[C@H]3C[C@H](OC)[C@@H](O[C@H]4C[C@H](OC)[C@@H](O)[C@H](C)O4)[C@H](C)O3)[C@@H](C)/C=C/C=C3\CO[C@@H]4[C@H](O)C(C)=C[C@@H](C(=O)O1)[C@]34O)O2.CO[C@H]1C[C@H](O[C@H]2[C@H](C)O[C@@H](O[C@@H]3/C(C)=C/C[C@@H]4C[C@@H](C[C@]5(C=C[C@H](C)[C@@H](C(C)C)O5)O4)OC(=O)[C@@H]4C=C(C)[C@@H](O)[C@H]5OC/C(=C\C=C\[C@@H]3C)[C@]54O)C[C@@H]2OC)O[C@@H](C)[C@@H]1O [Abamectin] | 1.01 (active) |
| COc1cc([C@@H]2c3cc4c(cc3[C@@H](O)[C@H]3COC(=O)[C@H]23)OCO4)cc(OC)c1O [4'-Demethylepipodophyllotoxin] | 0.568 (active) |
| COc1ccc2c(c1OC)CN1CCc3cc4c(cc3C1C2)OCO4 (stereo not given) [Tetrahydroberberine THB] | 0.0966 |
| COc1cc(C2OCC3C(c4cc(OC)c(O[C@@H]5O[C@H](CO)[C@@H](O)[C@H](O)[C@H]5O)c(OC)c4)OCC23)cc(OC)c1O[C@H]1O[C@@H](CO)[C@H](O)[C@@H](O)[C@@H]1O (stereo not given in full) [Eleutheroside E] | 0.231 |
| Cc1c([C@H](C)[C@@H]2NC[C@@H](C)C[C@H]2O)ccc2c1C[C@H]1[C@H]2CC=C2C[C@@H](O)CC[C@@]21C [Veratramine] | 0.262 |
| C[C@@H]1C[C@@H]([C@H](O)CC2CC(=O)NC(=O)C2)C(=O)[C@@H](C)C1 [Actidione] | 0.943 (active) |
| CCC12C=CCN3CC[C@@]4(c5ccc(OC)cc5N(C)[C@H]4[C@@](O)(C(=O)OC)[C@@H]1OC(C)=O)[C@@H]32 (stereo not given in full) [Vindoline] | -0.0958 |
| CCN1C[C@]2(COC)[C@H](O)C[C@H](OC)[C@@]34[C@@H]5C[C@@]6(O)[C@H](OC(=O)c7ccccc7)[C@@H]5[C@@](OC(C)=O)([C@@H]([C@H](OC)[C@H]23)[C@@H]14)[C@@H](O)[C@@H]6OC [Aconitine] | -0.116 |
| c1cc2c(cc1[C@H]1OC[C@H]3[C@@H]1CO[C@@H]3c1ccc3c(c1)OCO3)OCO2 [Sesamin] | -0.0637 |
| CCC1=C[C@@H]2CN3CCc4c([nH]c5ccccc45)[C@@](C(=O)OC)(C2)[C@@H]13 [Catharanthine tartrate] | -0.101 |
| O=C1C[C@@H]2OCC=C3CN4CC[C@]56c7ccccc7N1[C@H]5[C@H]2[C@H]3C[C@H]46 [Strychnine Sulfate] | -0.193 |
| C=C[C@@H]1C2=CCOC(=O)C2=CO[C@H]1O[C@@H]1O[C@H](CO)[C@@H](O)[C@H](O)[C@H]1O [Gentiopicrin] | -0.0346 |
| COc1cc([C@@H]2c3cc4c(cc3[C@H](O)[C@H]3COC(=O)[C@H]23)OCO4)cc(OC)c1OC [Podophyllotoxin] | 0.839 (active) |
| C=C[C@H]1CN2CC[C@H]1C[C@H]2[C@H](O)c1ccnc2ccccc12 [Cinchonidine] | -0.042 |
| CC(=O)O[C@@]12CO[C@@H]1C[C@H](O)[C@@]1(C)C(=O)[C@H](O)C3=C(C)[C@@H](OC(=O)[C@H](O)[C@@H](NC(=O)c4ccccc4)c4ccccc4)C[C@@](O)([C@@H](OC(=O)c4ccccc4)[C@H]21)C3(C)C [Deacetyltaxol] | 0.667 (active) |
| COc1cccc2c1cc([N+](=O)[O-])c1c(C(=O)O)cc3c(c12)OCO3 [Aristolochic Acid] | 0.49 |
| CC1=C(O)C(=O)C=C2C1=CC=C1[C@@]2(C)CC[C@@]2(C)[C@@H]3C[C@](C)(C(=O)O)CC[C@]3(C)CC[C@]12C [Celastrol] | 1 (active) |
| CCC1=C[C@H]2CN3CCc4c([nH]c5ccccc45)[C@](C(=O)OC)(C2)[C@H]13 [Catharanthine] | 0.0372 |

Reference: the supplement of paper PMC11634586
